Experimental data published in PubChem BioAssay (NCATS).
Several values for one entry are separate records, joined by “and”; a condition that tells them apart may be missing. Equal values may be shown once. Records with an inconclusive call do not appear. Entries that show only a call come without a potency. Unmarked numbers belong to inactive results. Activity calls are given as the source filed them. The call rests on the fitted dose curve; in most records, active means well fitted inhibition curve with a large enough effect; inconclusive means small, poorly fitted or top-dose-only effect; inactive means flat fitted curve, though single readings scatter.

These compounds were tested against Glutathione peroxidase 1 (Homo sapiens) (UniProt P07203) (assay: Primary qHTS Assay for Inhibitors of Recombinant Selenoprotein Glutathione Peroxidase 1 (GPX1) (AID 1845191; further: nearly all actives have a fitted effect of over 65% in size)). Conditions: recombinant GPX1, GR-coupled NADPH fluorescence, 15 min; series mostly up to 48.8 µM; activity, negative = inhibition: at the top concentration.
Chain of Glutathione peroxidase 1 (Homo sapiens) (P07203 whole entry, looked up): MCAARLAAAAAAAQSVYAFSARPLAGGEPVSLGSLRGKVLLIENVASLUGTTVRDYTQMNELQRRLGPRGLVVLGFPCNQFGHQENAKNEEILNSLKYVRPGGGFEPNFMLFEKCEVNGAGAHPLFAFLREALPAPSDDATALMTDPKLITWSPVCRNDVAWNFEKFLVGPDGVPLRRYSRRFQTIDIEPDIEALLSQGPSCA
Source text: Assay Provider: Elias S.J. Arner MD PhD.
Department of Medical Biochemistry and Biophysics
Karolinska Institutet, Solna, Stockholm, Sweden
Selenoprotein glutathione peroxidases (GPX), like the ubiquitously expressed GPX1 and the ferroptosis modulator GPX4, enact their antioxidant activities by reducing hydroperoxides using glutathione. […] GPX1 and GPX4 inhibitors have thus shown promise as anti-cancer agents. Existing inhibitors are often promiscuous, or modulate GPX activity only indirectly, so novel direct inhibitors identified through screening against GPX1 and GPX4 could be valuable. Here, we developed optimized glutathione reductase (GR)-coupled GPX assays for the biochemical high-throughput screen (HTS) of almost 12,000 compounds with known mechanisms of action. Initial hits were triaged using a GR counter-screen, assessed for isoform specificity using a separate GPX2 assay, and were assessed for general selenocysteine-targeting activity using a thioredoxin reductase (TXNRD1) assay. With this suite of assays, we identified novel GPX1/GPX2- and GPX4-specific inhibitors and can here present a validated pipeline for future discovery research for selenoprotein-targeting agents.
SEQUENCE No. (e.g., 1, 2, 3, etc.); […] (e.g., Cells, Incubation, Reagent, etc.); VALUE; DESCRIPTION.
1; Reagent 1; 3 uL; GPx1 enzyme or no enzyme control in 1536-well, black, solid Greiner assay plate.
2; Compound; 25 nL; Kalypsis pin tool (Wako USA) equipped with a 1536-well pin head.
3; Incubation; 30 min; room temperature.
4; Reagent 2; 1 uL; 10 nM GPX1, 1 mM GSH, 0.5 mM CHP, 0.5 mM NADPH, 100 nM GR, 0.01% BSA substrate
5; Detection; Fluorescence; ViewLux microplate reader, excitation 340 nm and emission 450 nm.
6; Incubation; 15 min; room temperature.
7; Detection; Fluorescence; ViewLux microplate reader, excitation 340 nm and emission 450 nm.
NOTES (numbers refer to Sequence numbers above)
1. 3 uL of 16.66 nM GPX1 and 0.016% BSA in assay buffer (50 mM Tris-HCl, 2 mM EDTA (pH 7.5), 150 mM NaCl) was added to columns 3-48 of 1536-well assay plates using a BioRAPTR Flying Reagent Dispenser (Let's Go Robotics (LGR), Carlsbad, CA). A no-enzyme control (0.01% BSA in TES assay buffer) was added to columns 1-2.
2. 25 nL of test compounds and DMSO controls were added to each well with a pin tool (Kalypsys).
3. The assay plates were incubated for 30 minutes at room temperature.
4. 1 uL of master mix (500 nM glutathione reductase (GR), 5 mM reduced glutathione (GSH), 2.5 mM NADPH in assay buffer) was added. 1 uL of cumene hydroperoxide (CHP) ([2.5 mM] in 50% EtOH) was then added within 5 minutes to initiate the reaction. Final concentrations were: 10 nM GPX1, 1 mM GSH, 0.5 mM CHP, 0.5 mM NADPH, 100 nM GR, 0.01% BSA.
5. Initial fluorescence readout (t=0) at 340/450 nm was measured using a ViewLux multimodal detector (PerkinElmer, Waltham, MA).
7. Endpoint fluorescence readout (t=15) at 340/450 nm was measured 15 min after room temperature incubation.
Potency means the concentration at half of the fitted maximal effect.

| Compound | Potency | activity, negative = inhibition | outcome |
| --- | --- | --- | --- |
| COC(=O)C1=C(C)NC(C)=C(C(=O)OCCN(C)Cc2ccccc2)C1c1cccc([N+](=O)[O-])c1 (stereo not given) | inactive | – | – |
| Nc1c2c(nc3ccccc13)CCCC2O (stereo not given) | – | -21.8% | – |
| NS(=O)(=O)c1cc2c(cc1Cl)NC(C1CC3C=CC1C3)NS2(=O)=O (stereo not given) | inactive | – | – |
| Cc1cc(C)c(/C=C2\C(=O)Nc3ccccc32)[nH]1 | inactive | – | – |
| c1cc(CN2CCCCC2)cc(OCCCNc2nc3ccccc3s2)c1 | – | – | inactive |
| CCCCNC(=O)NS(=O)(=O)c1ccc(C)cc1 | inactive | – | – |
| CN=C(NC#N)NCCSCc1nc[nH]c1C | inactive | – | – |
| CO[C@@]1(NC(=O)CSCC#N)C(=O)N2C(C(=O)O)=C(CSc3nnnn3C)CS[C@@H]21 | 4.04 µM (active) and 25.1 µM (active) | – | – |
| C[C@]12CC[C@@H]3c4ccc(O)cc4C[C@@H](CCCCCCCCCS(=O)CCCC(F)(F)C(F)(F)F)[C@H]3[C@@H]1CC[C@@H]2O (stereo not given in full) | inactive | – | – |
| NC(=O)c1ncn([C@@H]2O[C@H](CO)[C@@H](O)[C@H]2O)c1O | inactive | – | – |
| CN(C)CC/C=C1\c2ccccc2COc2ccccc21 | inactive | – | – |
| CCCCCCCC/C=C\CCCCCCCC(=O)NCc1ccc(O)c(OC)c1 | – | -16.3% | – |
| CN(C)CCN(Cc1cccs1)c1ccccn1 | inactive | – | – |
| CC1=NS(=O)(=O)c2cc(Cl)ccc2N1 | inactive | – | – |
| O=C(O)CCCCCCCC(=O)O | inactive | – | – |
| CC(=O)[C@]1(O)Cc2c(O)c3c(c(O)c2[C@@H](O[C@H]2C[C@H](N)[C@H](O)[C@H](C)O2)C1)C(=O)c1ccccc1C3=O | inactive | – | – |
| Nc1nc(N)c2nc(-c3ccccc3)c(N)nc2n1 | 2.86 µM (active) | – | – |
| CCCCOCCOCCOCc1cc2c(cc1CCC)OCO2 | – | -1.14% | – |
| COCCc1ccc(OCC(O)CNC(C)C)cc1 (stereo not given) | inactive | – | – |
| CNCCCN1c2ccccc2CCc2ccccc21 | inactive | – | – |

| Compound | Potency | activity, negative = inhibition | outcome |
| --- | --- | --- | --- |
| CC(N=C(NC#N)Nc1ccncc1)C(C)(C)C (stereo not given) | inactive | – | – |
| CN(C)C/C=C(/c1ccc(Br)cc1)c1cccnc1 | – | – | inactive |
| CCN(CC)CC(=O)Nc1c(C)cccc1C | inactive | – | – |
| Nc1ncn([C@@H]2O[C@H](CO)[C@@H](O)[C@H]2O)c(=O)n1 | inactive | – | – |
| CCC(=O)c1ccc2c(c1)N(CCCN(C)C)c1ccccc1S2 | inactive | – | – |
| COc1cc(Cc2cnc(N)nc2N)cc(OC)c1OC | inactive | – | – |
| c1cnc(N2CCN(Cc3ccc4c(c3)OCO4)CC2)nc1 | – | -13.1% | – |
| CCOC(=O)c1cnc2c(cnn2CC)c1NN=C(C)C | – | – | inactive |
| CN(C)CCCN1c2ccccc2Sc2ccccc21 | inactive | – | – |
| C[N+](C)(C)CCOC(N)=O | inactive | – | – |
| O=C(O)CP(=O)(O)O | – | -13.9% | – |
| CCCN(CCC)C(=O)C(CCC(=O)O)NC(=O)c1ccccc1 (stereo not given) | inactive | – | – |
| c1ccc2c(c1)CCCC2C1=NCCN1 (stereo not given) | inactive | – | – |
| COCC(=O)O[C@]1(CCN(C)CCCc2nc3ccccc3[nH]2)CCc2cc(F)ccc2[C@@H]1C(C)C | – | -21.3% | – |
| CN(C)[C@@H]1C(=O)C(C(N)=O)=C(O)[C@@]2(O)C(=O)C3=C(O)c4c(O)ccc(Cl)c4[C@@H](O)[C@H]3C[C@@H]12 | inactive | – | – |
| CN1C(=O)CC[C@H]1c1cccnc1 | – | – | inactive |
| CCNC(=O)N1CCN(CCCC(c2ccc(F)cc2)c2ccc(F)cc2)CC1 | – | – | inactive |
| CC(C)[N+](C)(CCOC(=O)C1c2ccccc2Oc2ccccc21)C(C)C | inactive | – | – |
| Cc1ccc(S(=O)(=O)NC(=O)NN2CCCCCC2)cc1 | inactive | – | – |
| CCc1c(C)[nH]c2c1C(=O)C(CN1CCOCC1)CC2 (stereo not given) | inactive | – | – |
